# Assay outcomes: PubChem, several laboratories
# BioA inh – inhibitors of Mycobacterium tuberculosis BioA enzyme. inhibition, % at 9.99 µM. AID 602481. hit rate 0.096% among 360,000. purified M. tuberculosis BioA enzyme, plate reader; in the data active = inhibition above about 40%
# Yp Topo-I inh – blocks Yersinia pestis topoisomerase I activity. Y. pestis Topo-I cleavage product accumulation, plate reader. AID 504884. hit rate 0.064% among 360,000. activity, % at 10 µM; in the data active = activity above about 50%, passing the limit was not always enough
# RecA splice inh – inhibitors of M. tuberculosis RecA intein splicing; inhibition, % (no concentration beside the values); P9WHJ3; cell-free RecA intein splicing, fluorescence; AID 2221; hit rate 0.75% among 290,000; in the data active = inhibition above about 30%;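 also: 0% = vehicle wells and 100% = reference inhibitor control wells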
# Target sequence (P9WHJ3 whole entry, looked up, canonical isoform): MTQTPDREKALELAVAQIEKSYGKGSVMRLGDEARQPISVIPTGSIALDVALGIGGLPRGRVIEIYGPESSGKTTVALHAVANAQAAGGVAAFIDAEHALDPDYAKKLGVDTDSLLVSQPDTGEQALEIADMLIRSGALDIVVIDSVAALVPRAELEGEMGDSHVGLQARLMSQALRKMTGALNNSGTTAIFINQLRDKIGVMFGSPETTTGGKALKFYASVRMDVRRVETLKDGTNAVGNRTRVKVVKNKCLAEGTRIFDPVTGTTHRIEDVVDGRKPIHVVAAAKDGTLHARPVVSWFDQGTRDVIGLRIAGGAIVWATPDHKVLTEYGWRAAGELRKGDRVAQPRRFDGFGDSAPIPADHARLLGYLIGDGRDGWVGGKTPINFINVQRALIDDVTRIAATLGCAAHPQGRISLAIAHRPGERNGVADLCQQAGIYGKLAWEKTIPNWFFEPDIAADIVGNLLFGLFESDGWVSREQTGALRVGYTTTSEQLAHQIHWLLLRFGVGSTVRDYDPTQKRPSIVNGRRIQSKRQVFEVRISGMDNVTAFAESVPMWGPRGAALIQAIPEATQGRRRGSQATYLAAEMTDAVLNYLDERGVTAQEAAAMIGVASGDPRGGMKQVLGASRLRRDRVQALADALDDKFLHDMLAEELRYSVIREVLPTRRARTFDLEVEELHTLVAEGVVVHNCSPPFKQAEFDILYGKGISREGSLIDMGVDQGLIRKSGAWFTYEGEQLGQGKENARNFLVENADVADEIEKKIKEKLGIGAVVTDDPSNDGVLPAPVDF
# Mtb bLac sens – beta-lactam sensitization of Mtb H37Rv; M. tuberculosis H37Rv growth with meropenem, percent inhibition; inhibition, % at 25 µM; hit rate 0.27% among 330,000; call rule not given here;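 also: growth measured after seven days incubation then overnight dye step; 0% = bacteria only wells and 100% = bacteria with antibiotic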
# CCHFV vOTU inh – CCHFV vOTU protease inhibition; Pep-AMC fluorescence; inhibition, % at 11.5 µM; hit rate 0.55% among 370,000; in the data active = inhibition above about 30%; also: 0% = vehicle wells with enzyme and 100% = no enzyme wells
# BJeLR viability – BJeLR cell viability loss; BJeLR (HRASV12) viability, CellTiter-Glo ATP luminescence, 48 h; inhibition, % (test concentration not listed); hit rate 0.17% among 300,000; in the data active = inhibition above about 50%
# * = called active by the depositor; ? = inconclusive; . = no result given. A selection: hits, their analogues and other compounds. The true share with any hit is near 1.1%.
SMILES,BioA inh,Yp Topo-I inh,RecA splice inh,Mtb bLac sens,CCHFV vOTU inh,BJeLR viability
Cc1cccc(C)c1NS(=O)(=O)c1ccc(-c2cnc(C3CC3)o2)cc1,1,8,9,-3,10,60*
CN(C(=O)c1cccc(COc2ccc(Cl)cc2Cl)c1)c1ccccc1,0,51*,35*,0,-8,-11
COCC(=O)N(C)C[C@H]1Oc2ncc(-c3ccccc3F)cc2C(=O)N([C@@H](C)CO)C[C@@H]1C,3,.,.,.,.,.
COc1cccc(C(=O)Nc2cccnc2)c1,.,11,-7,0,-19,-2
COc1cccc(NC(=O)C[C@H]2CC[C@@H]3[C@H](COc4ccc(NS(=O)(=O)c5cccc(F)c5)cc4C(=O)N3C)O2)c1,-1,.,.,.,.,.
COc1cccc(NC(=O)n2ncc3c(C)cccc32)c1,0,1,8,12,-9,54*
CC1=C/C(=C(/c2cc(C)c(O)c(Br)c2)c2ccccc2S(=O)(=O)O)C=C(Br)C1=O,.,60*,10,18,1,16
CC1(C)CCC(=O)N(c2ccc(OC(F)(F)F)cc2)C1=O,-1,3,-2,5,3,-2
CC(C)CC#Cc1cnc2c(c1)C(=O)N([C@@H](C)CO)C[C@@H](C)[C@H](CN(C)Cc1ccccc1C(=O)O)O2,1,.,.,.,.,.
COc1ccc(NC(=O)Nc2ccc3c(c2)C(=O)N([C@@H](C)CO)C[C@H](C)[C@@H](CN(C)S(=O)(=O)c2cccs2)OCCCC[C@@H](C)O3)cc1,-2,.,.,.,.,.
CCC(=O)N[C@@H]1CC[C@@H](CCn2cc(C3CC3)nn2)O[C@@H]1CO,-3,.,.,.,.,.
Cc1nc2ccccc2c2c1C(=O)N(c1cccc(C(=O)O)c1)C2=O,.,2,45*,6,2,-1
CCCC(=O)N1N=C(c2ccccc2)CC1c1cn(C)c2ccccc12 (stereo unspecified),-2,56*,18,1,3,-11
COc1ccc(CN2CCN(C(=O)C3CC(=O)N(C4CCCCCC4)C3)CC2)c(OC)c1OC (stereo unspecified),-1,74*,0,-4,-4,-8
O=C(NC1Cc2ccccc2C1)[C@H]1[C@H](CO)[C@H]2Cn3c(ccc(C4=CCCCC4)c3=O)[C@@H]1N2,-1,.,.,.,.,.
CCN1[C@@H]2c3ccc(-c4ccccc4)c(=O)n3C[C@H]1[C@H](CO)[C@H]2C(=O)NCc1ccccc1,-1,.,.,.,.,.
CCOc1cc(/C=C2\C(=N)N3N=C(N4CCCCC4)SC3=NC2=O)ccc1OC(=O)c1ccco1,2,9,35*,74,3,12
S=c1[nH]nc(-c2cc(-c3ccccc3)n[nH]2)n1/N=C/c1ccccc1,1,-8,-8,8,-2,7
COc1ccc(C(=O)N/N=C\c2ccoc2)cc1,21,7,0,-16,-7,6
O=C(COC(=O)c1ccc2c(c1[N+](=O)[O-])C(=O)c1ccccc1C2=O)NC1CC1,.,0,71*,3,11,.
CC(C)(C)C1CCc2nc(NC(=O)Cc3cn4ccsc4n3)sc2C1 (stereo unspecified),3,62*,-3,98,21,3
COCC(=O)N(C)C[C@H]1Oc2cc(C3=CCCC3)ccc2S(=O)(=O)N([C@H](C)CO)C[C@H]1C,-2,.,.,.,.,.
COc1ccc(COC(=O)N/N=C(\C)CC(=O)Nc2ccc(Cl)cn2)cc1,-1,2,45*,1,10,-4
Oc1cc(O)c2c(c1)O[C@H](c1ccc(O)c(O)c1)[C@@H](O)C2,0,-2,59*,1,1,9
CO[C@@H]1CN(C)C(=O)c2ccc(NC(=O)c3nc4ccccc4s3)cc2OC[C@H](C)N(Cc2cccnc2)C[C@@H]1C,-2,.,.,.,.,.
SMILES,BioA inh,Yp Topo-I inh,RecA splice inh,Mtb bLac sens,CCHFV vOTU inh,BJeLR viability
O=C(O)c1cc2c([nH]c1=O)CCCC2,0,2,1,3,-4,2
COC(=O)[C@@]12C[C@@H](CC(=O)N3CCN(C(=O)c4ccco4)CC3)C(=O)N(CCc3ccc(OC)c(OC)c3)C1=CCC(C)(C)C2,.,.,.,.,1,.
CC(C)NC(=O)Nc1ccc2c(c1)CC(=O)N([C@@H](C)CO)C[C@@H](C)[C@H](CN(C)C(=O)Nc1ccc3c(c1)OCO3)O2,-3,.,.,.,.,.
O=c1c(C(c2ccccc2)c2c(O)sc3ccccc3c2=O)c(O)sc2ccccc12,3,2,29*,4,-13,0
CC(C)c1onc(C(=O)N2CCN(c3ccccc3)CC2)c1[N+](=O)[O-],0,-9,2,-9,-1,8
COc1ccc(-c2ccc3n(c2=O)C[C@H]2[C@H](CO)[C@@H](C(=O)NCC4CC4)[C@@H]3N2S(C)(=O)=O)cc1,-1,.,.,.,.,.
C[C@H](CO)N1C[C@H](C)[C@H](CN(C)CC2CCCCC2)Oc2c(NC(=O)C3CCCCC3)cccc2C1=O,0,.,.,.,.,.
Cc1cccnc1Nc1nc(-c2ccccn2)cs1,0,1,0,99,8,53*
O=C(Cc1ccccc1)CC(CC(=O)c1ccccc1)c1ccccc1 (stereo unspecified),-1,56*,.,.,11,.
COc1ccc(S(=O)(=O)N(C)C[C@H]2OCCCC[C@H](C)Oc3ccc(NC(=O)Nc4cccc5ccccc45)cc3C(=O)N([C@@H](C)CO)C[C@H]2C)cc1,-1,.,.,.,.,.
C[C@@H]1CN([C@H](C)CO)C(=O)c2cc(NC(=O)Cc3cn(C)c4ccccc34)ccc2O[C@H]1CN(C)C(=O)NC1CCCCC1,0,.,.,.,.,.
CC(=O)[C@]1(O)Cc2c(O)c3c(c(O)c2[C@@H](O[C@H]2C[C@H](N)[C@H](O)[C@H](C)O2)C1)C(=O)c1ccccc1C3=O,.,.,-16,99,.,82*
Cc1ccc(NC(=S)N/N=C/c2c(Cl)cccc2Cl)c(C)c1,.,8,7,-1,4,53*
Fc1ccc(CNc2nc(-c3ccccc3)nc3ccccc23)cc1,.,-12,19,.,8,5
CCCNC(=O)[C@H]1[C@H](CO)[C@H]2Cn3c(ccc(-c4ccc(F)cc4)c3=O)[C@@H]1N2CC,0,.,.,.,.,.
CN1[C@H](C(=O)NCCN2CCCCC2)[C@@H](CO)[C@@H]2Cn3c(ccc(-c4ccc(F)cc4)c3=O)[C@@H]21,-2,.,.,.,.,.
COc1ccc(S(=O)(=O)Nc2ccc3c(c2)C(=O)N([C@@H](C)CO)C[C@@H](C)[C@@H](CN(C)CC2CCCCC2)OCCCC[C@@H](C)O3)cc1,2,.,.,.,.,.
CC(C)C1C(C#N)=C(N)Oc2n[nH]c(-c3ccccc3)c21 (stereo unspecified),-1,-5,8,-12,17,-5
CCOC(=O)c1c2c(n(C)c1C)C(=O)C(=O)c1ccc(Br)cc1-2,-3,4,23,?,22,55*
O=C(NC(=S)Nc1ccccc1N1CCCCC1)c1ccccc1,-2,-4,15,71,4,-13
CC1CN(c2ccc([N+](=O)[O-])c3cccnc23)CC(C)N1 (stereo unspecified),0,-13,3,5,32*,7
CC1(C)OC(=O)C(=NNc2ccccc2)C(=O)O1,0,4,2,2,22,-4
Cc1cccc(S(=O)(=O)N2C[C@H](O)COC[C@@H]3O[C@@H](CC(=O)N4CCN(C)CC4)CC[C@H]32)c1,-2,.,.,.,.,.
